Results as given in PubChem BioAssay AID1159524 (National Center for Advancing Translational Sciences (NCATS), 2015).
Hit rate of the full screen: of about 410,000 compounds, about 5,100 (1.2%) were called active. Where a call stands in place of a potency, no number is given. Inconclusive results (about 8%) are left out. Calls come from the whole dose curve; tested in HEK293T cells. Only a selection was taken, and actives are over-represented in it overall.

experiment: High Throughput Screening for Foot and Mouth Disease Virus Antivirals; conditions: FMDV antiviral cell-based qHTS; series mostly up to 57.9 µM; note: read-out not given here; nearly all actives have a fitted effect of over 45% in size
Potency is the fitted concentration of half-maximal effect.

SMILES	Potency
CC(C)S(=O)(=O)c1oc(-c2ccc(F)cc2)nc1S(=O)(=O)c1ccc(F)cc1	31.6 µM (active)
COc1ccc(-c2cc(-c3ccccc3)nc3c2COc2ccc(Cl)cc2-3)cc1	inactive
Cc1cc(NC(=O)c2cccc(Cl)c2)ccc1-c1cc2ccccc2oc1=O	inactive
CC1CCN(C(=O)Cn2c(=O)n(-c3ccc(Cl)cc3)c(=O)c3c4c(sc32)CCC4)CC1	inactive
CCOc1ccc(-c2ccc(SCC(=O)N3CCOCC3)nn2)cc1	inactive
CN(C)CCc1c[nH]c2ccc(Cn3cncn3)cc12	inactive
CCC(=O)N1CCc2cc(S(=O)(=O)NC(Cc3ccccc3)C(=O)NCc3ccc(C)cc3)ccc21 (stereo not given)	inactive
COc1ccccc1N1CCN(c2ncnc3onc(-c4cccc(Cl)c4)c23)CC1	inactive
Cc1nnc(SCCCCSc2nnc(C)c(=O)[nH]2)[nH]c1=O	inactive
Cc1ccc(S(=O)(=O)c2cn(Cc3ccccc3)c3cc(N4CCCC4)c(F)cc3c2=O)c(C)c1	inactive
O=C(CNC(=O)c1ccc(Br)o1)NCC1CCCO1 (stereo not given)	inactive
CCCn1c(=N)n(CC(O)COc2ccccc2OC)c2ccccc21 (stereo not given)	inactive
CCOc1ccc(NC(=O)C2CCCN(C(=O)Nc3ccccc3)C2)cc1 (stereo not given)	inactive
O=C(NCCc1ccccc1)c1ccc2c(c1)N(Cc1ccccc1)C(=O)c1ccccc1S2(=O)=O	inactive
O=c1c(-c2ccc(F)cc2)nc2cncnc2n1-c1ccccc1	inactive
CCNC(=O)Cn1nc(C)n2c(cc3c(OC)cccc32)c1=O	inactive
CC(=O)N1CCC(C(=O)Nc2nc(-c3ccccc3)ns2)CC1	2.82 µM (active)
COc1cccc(Cn2c(=O)c(CCc3ccccc3)nc3cnc(N(C)C)nc32)c1	inactive
O=C(c1csnn1)N1CCC[C@@]2(CCN(Cc3nccs3)C2)C1	inactive
CC(=O)c1ccc(NC(=O)CSc2nc(-c3ccccc3F)nc3c2c(=O)n(C)c(=O)n3C)cc1	inactive
Cn1cnc([N+](=O)[O-])c1Nc1ccccc1O	inactive
CN1CCN(C(=O)O[C@@H]2c3nccnc3C(=O)N2c2ccc(Cl)cn2)CC1	inactive
COc1cccc(-n2cc(C(=O)NCc3cccc(Cl)c3)c3ccccc3c2=O)c1	inactive
C=C1O[C@@](CO)(n2cnc3c(N)ncnc32)[C@H](O)[C@@H]1O	inactive
CCC(CC)C(=O)N1CCc2cc(OC)c(OC)cc2C1COc1ccc(F)cc1 (stereo not given)	inactive

SMILES	Potency
Cc1cc(C=O)c(C)n1-c1ccc(NC2CCCCC2)c([N+](=O)[O-])c1	31.6 µM (active)
COCCNC(=O)c1ccc2c(c1)N=C(C)c1cc(C)ccc1S2	inactive
CCCc1nc2scc(-c3ccc(C)cc3)c2c(=O)n1N	inactive
COc1ccc(CNC(=O)CC2Oc3ccc(C)cc3NC2=O)cc1 (stereo not given)	inactive
COc1cc(/C=C/C(=O)N2CCc3ccccc3C2)cc(OC)c1OC	inactive
CCOc1ccc(NC(=O)C(C)N2C(=O)c3ccccc3C2=O)cc1 (stereo not given)	inactive
CC(=O)OCC(=O)C1CCC2C3CCC4=CC(=O)CC[C@@]4(C)C3CC[C@]12C (stereo not given in full)	inactive
Cc1cccc(N2CCN(C(=O)c3cnc(N4CCCC4)nc3C)CC2)c1C	inactive
CCC1CN(CCNC(=O)c2cccnc2C)Cc2cc(OC)ccc2O1 (stereo not given)	inactive
N#Cc1cccc(-c2nc3cnc(N4CCNCC4)nc3n(C3CC3)c2=O)c1	inactive
CC1(C)CCSC(/C=C/c2ccccc2)=N1	14.1 µM (active)
COc1ccc(CCNC(=O)COC(=O)C2CCCCC2)cc1	inactive
CC1CCCCC1NC(=O)/C(C#N)=C/C=C/c1ccccc1[N+](=O)[O-] (stereo not given)	28.2 µM (active)
COc1ccc(OC)c(NC(=O)c2ccc3c(c2)C(=O)N(c2ccc(OC(C)=O)cc2)C3=O)c1	inactive
O=C1C(c2ccccn2)=[N+]([O-])c2ccccc21	inactive
COc1cc2c(cc1OC)[C@@H]1C(=O)c3ccc(O)c(CC=C(C)C)c3OC1CO2 (stereo not given in full)	inactive
CCOc1ccc(OCC)c(Nc2nc3ccccc3n3nnnc23)c1	inactive
COc1ccc(NC(=O)C2=CC(c3ccc(OC)c(OC)c3)=NS(=O)(=O)N2C)cc1	31.6 µM (active)
Cc1c(C(=O)Nc2cccc(Cl)c2)oc2ccc(S(=O)(=O)N3CCOCC3)cc12	inactive
CCC(C)NC(=O)Cn1c(=O)n(-c2ccc(Cl)cc2)c(=O)c2c3c(sc21)CCCC3 (stereo not given)	inactive
CCOC(=O)c1c(NC(=O)c2cc(CC)on2)sc(C(C)=O)c1C	inactive
CCOC(=O)C(=O)C1C(=O)Nc2ccccc21 (stereo not given)	inactive
COc1cc(CC(=O)Nc2nc(-c3ccc(F)c(F)c3)cs2)cc(OC)c1OC	20 µM (active)
CCN(CC)CCCC(C)Nc1ccnc2cc(Cl)ccc12 (stereo not given)	inactive
Cc1cc(C)cc(Oc2nc3c(C)cccn3c(=O)c2/C=C(\C#N)C(=O)NC2CCS(=O)(=O)C2)c1 (stereo not given)	22.4 µM (active)

SMILES	Potency
COc1ccc(CCNc2cc(N3CCN(C(=O)c4ccccc4OC)CC3)ccc2[N+](=O)[O-])cc1OC	8.91 µM (active)
Cc1cccc(NC(=O)N2CCC(CN3CCc4ccccc4C3)CC2)c1C	inactive
c1cnc(NC2C3CC4CC(C3)CC2C4)nc1 (stereo not given)	inactive
CCc1ccc(-n2nnc(-c3nc(-c4ccccc4)no3)c2C)cc1	inactive
Cc1ccc(OCCCC(=O)N2CCOCC2)c(C)c1	inactive
COc1ccc(CCNC(=O)CCn2c(=O)c3ccccc3n(CC(=O)NCC3CCCO3)c2=O)cc1OC (stereo not given)	inactive
COCCCN1C(=O)c2ccc(C(=O)Nc3ccc(OC)cc3OC)cc2C1=O	inactive
O=C(Nc1cccc(F)c1)N1CC[C@@]2(CCCN(C(=O)Oc3ccccc3)C2)C1	inactive
CC1(C)CC(N2CCN(C(c3ccccc3)c3ccccc3)CC2)=CC(=[N+]2CCCCC2)C1	2.82 µM (active)
Cn1c(=O)c(CCc2ccccc2)nc2cnc(Nc3ccccc3)nc21	inactive
CC(=O)c1ccc(NC(=O)CSc2nnc(NC(=O)Nc3ccccc3)s2)cc1	inactive
Cc1ccc(N2CCN(C(=O)c3cccs3)CC2)c(C)c1	inactive
Nc1nc2nc(Cl)[nH]c2c(=O)[nH]1	inactive
COc1ccc(-c2nn3c(=O)cc(CN4CCN(C(=O)c5ccc(OC)c(OC)c5)CC4)nc3s2)cc1	inactive
Cc1oc(-c2cccc(NC(=O)c3ccccc3)c2)nc1CNC(=O)c1cnc2ccccn2c1=O	inactive
CCOc1ccccc1N(CC)C(=O)Nc1cn(C)c(=O)c2ccccc12	inactive
CCC(=O)Nc1ccccc1-c1nc2ccccc2n(CC(=O)Nc2ccc(C)c(C)c2)c1=O	inactive
COc1ccccc1C(=O)OCC(=O)NCCNC(=O)COC(=O)c1ccccc1OC	inactive
CCCC1OC23CCCCC2C(C#N)(C#N)C1(C#N)C(=N)O3 (stereo not given)	20 µM (active)
Cc1nnc(SCc2cc(=O)c3cc(F)ccc3[nH]2)n1C	inactive
COc1ccc(C2=Nc3cc(C)ccc3OC2)cc1	14.1 µM (active)
OC[C@@H]1CN(Cc2ccc(-c3ccccc3)cc2)C[C@H](n2cnc3c(NC4CCCC4)ncnc32)O1	15.8 µM (active)
Cc1ccc(CNC(=O)COC(=O)C2CCC2)cc1	31.6 µM (active)
COc1cccc(-c2cc(NCCc3c[nH]c4ccc(OC)cc34)ncn2)c1	inactive
O=C(Nc1ccc(F)cc1)C1CCCN(S(=O)(=O)c2ccc(-n3cnnn3)cc2)C1 (stereo not given)	inactive

SMILES	Potency
Cc1nc(-c2ccccc2)cn2c1nc1ccccc12	inactive
CCn1cc(C(=O)NCc2ccccc2)c(=O)c2cc(S(=O)(=O)N3CCCCC3)ccc21	inactive
COCCN(C(=O)CCC(=O)Nc1ccccn1)C(C(=O)NCCC(C)C)c1ccc(OC)cc1 (stereo not given)	inactive
Cc1cccc(N2CCN(C(=O)c3cc4c(=O)[nH]c5ccccc5c4n3C)CC2)c1C	31.6 µM (active)
CCc1ccc(-n2c(SCc3cc(=O)n4cc(Br)ccc4n3)nc3[nH]ncc3c2=O)cc1	31.6 µM (active)
COc1cccc(CNc2nc(NCc3ccccc3OC)nc3ccsc23)c1	25.1 µM (active)
O=C(NCc1cccnc1)c1ccc(CS(=O)(=O)c2ccc(Br)cc2)o1	inactive
CCOC(=O)c1c(C)[nH]c(C)c1S(=O)(=O)N(C)CC(=O)N1CCN(c2ccccc2)CC1	inactive
CC(=O)Nc1ccc(C(=O)NNC(=O)CCCCC(=O)NNC(=O)c2ccc(NC(C)=O)cc2)cc1	inactive
c1ccc(CCCCN2CCC(c3ccccc3)CC2)cc1	inactive
N#CC(C#N)=Cc1cc(O)c(O)c([N+](=O)[O-])c1	inactive
CCC(Oc1ccccc1)C(=O)OCC(=O)Nc1c(C)nn(-c2ccccc2)c1C (stereo not given)	inactive
CCS(=O)(=O)N1CCCC(C(=O)NCCCN(C)Cc2ccccc2)C1 (stereo not given)	inactive
CCCC(=O)Nc1ccc(C(=O)NCCCn2ccnc2)cc1	inactive
COc1ccccc1N1CCN(C[C@@H]2CN3C(=O)N(C)c4ccccc4C3=N2)CC1	inactive
O=C1Oc2ccccc2C(=O)/C1=C/c1ccccc1O	28.2 µM (active)
CN(c1ccc2nc3ccccc3c(=O)n2n1)C1CCCCC1	20 µM (active)
CC1OC(OCC2OC(Oc3c(-c4ccc(O)c(O)c4)oc4cc(O)cc(O)c4c3=O)C(O)C(O)C2O)[C@@H](O)C(O)C1O (stereo not given in full)	inactive
CCN1C[C@]2(COC)C(O)C[C@H](OC)[C@@]34C5C[C@]6(O)C(OC)C(O)[C@](OC(C)=O)(C5C6OC(=O)c5ccccc5)C(C(OC)C23)C14 (stereo not given in full)	inactive
CCCOc1ccc(C(=O)C(CCC(CNCC)C(=O)c2ccc(OCCC)cc2)CNCC)cc1 (stereo not given)	28.2 µM (active)
Fc1cccc(/C=N\N=C/c2cccc(F)c2)c1	inactive
Cc1cnc(-n2ncc(C(=O)N3CCN(C(C)C)CC3)c2-c2ccco2)nc1-c1ccc(F)cc1	inactive
CCOc1ccccc1-n1c(SCC(=O)NCc2ccco2)nnc1-c1ccncc1	inactive
CCc1ccc(CNC(=O)C2CCN(c3nnc(C)c4c(C)n(-c5ccc(C)cc5)nc34)CC2)cc1	inactive
CC(=O)c1c(C)[nH]c(C(=O)OCC(=O)NCCC(C)C)c1C	inactive
